Positions count from the first letter of the chain named. In all, about 16,000 sequences were measured (“ka relative to ugcaugu”: median about 0.0091, highest 2% from about 0.032 on). For the sample, the highest values were picked, then their nearest neighbours and some sequences at random.
T1: RBFOX1 RRM (Homo sapiens, UniProt Q9NWB1 109-208)
T1 sequence: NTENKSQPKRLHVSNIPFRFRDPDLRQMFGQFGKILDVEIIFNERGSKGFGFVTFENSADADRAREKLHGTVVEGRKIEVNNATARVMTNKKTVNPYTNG

B1: UACCAUC (DNA:RNA)
RNA: GGGAGACCGGAAUUCAGAUUGUCCUACCAUCUUAAAUCCCGUCGUAGCCACCA
DNA 1: CAATCTGAATTCCGGTCTCCC
DNA 2: TGGTGGCTACGACGGGATT
B2: CAGGAGG (DNA:RNA)
RNA: B1 RNA with U25C, C27G, C28G, U30G, C31G
DNA 1: CAATCTGAATTCCGGTCTCCC
DNA 2: TGGTGGCTACGACGGGATT
B3: GGAUGGG (DNA:RNA)
RNA: GGGAGACCGGAAUUCAGAUUGUCCGGAUGGGUUAAAUCCCGUCGUAGCCACCA
DNA 1: CAATCTGAATTCCGGTCTCCC
DNA 2: TGGTGGCTACGACGGGATT
B4: GGCAUGG (DNA:RNA)
RNA: B3 RNA with A27C, U28A, G29U
DNA 1: CAATCTGAATTCCGGTCTCCC
DNA 2: TGGTGGCTACGACGGGATT
B5: GCAUAGC (DNA:RNA)
RNA: B3 RNA with G26C, G29A, G31C
DNA 1: CAATCTGAATTCCGGTCTCCC
DNA 2: TGGTGGCTACGACGGGATT
B6: GGAAUGG (DNA:RNA)
RNA: B3 RNA with U28A, G29U
DNA 1: CAATCTGAATTCCGGTCTCCC
DNA 2: TGGTGGCTACGACGGGATT
B7: GCAUGGG (DNA:RNA)
RNA: B3 RNA with G26C
DNA 1: CAATCTGAATTCCGGTCTCCC
DNA 2: TGGTGGCTACGACGGGATT
B8: GCAUCGU (DNA:RNA)
RNA: B3 RNA with G26C, G29C, G31U
DNA 1: CAATCTGAATTCCGGTCTCCC
DNA 2: TGGTGGCTACGACGGGATT
B9: GUAUGGG (DNA:RNA)
RNA: B3 RNA with G26U
DNA 1: CAATCTGAATTCCGGTCTCCC
DNA 2: TGGTGGCTACGACGGGATT
B10: GGAUGGC (DNA:RNA)
RNA: B3 RNA with G31C
DNA 1: CAATCTGAATTCCGGTCTCCC
DNA 2: TGGTGGCTACGACGGGATT
B11: GCAUGGC (DNA:RNA)
RNA: B3 RNA with G26C, G31C
DNA 1: CAATCTGAATTCCGGTCTCCC
DNA 2: TGGTGGCTACGACGGGATT
B12: GUCAUGG (DNA:RNA)
RNA: B3 RNA with G26U, A27C, U28A, G29U
DNA 1: CAATCTGAATTCCGGTCTCCC
DNA 2: TGGTGGCTACGACGGGATT
B13: GCAUGGU (DNA:RNA)
RNA: B3 RNA with G26C, G31U
DNA 1: CAATCTGAATTCCGGTCTCCC
DNA 2: TGGTGGCTACGACGGGATT
B14: GUAUGGU (DNA:RNA)
RNA: B3 RNA with G26U, G31U
DNA 1: CAATCTGAATTCCGGTCTCCC
DNA 2: TGGTGGCTACGACGGGATT
B15: GUGUAAG (DNA:RNA)
RNA: B3 RNA with G26U, A27G, G29A, G30A
DNA 1: CAATCTGAATTCCGGTCTCCC
DNA 2: TGGTGGCTACGACGGGATT
B16: UAGUACG (DNA:RNA)
RNA: B1 RNA with C27G, C28U, U30C, C31G
DNA 1: CAATCTGAATTCCGGTCTCCC
DNA 2: TGGTGGCTACGACGGGATT
B17: CAGUGCA (DNA:RNA)
RNA: B3 RNA with G25C, G26A, A27G, G30C, G31A
DNA 1: CAATCTGAATTCCGGTCTCCC
DNA 2: TGGTGGCTACGACGGGATT
B18: GCCCCCA (DNA:RNA)
RNA: B1 RNA with U25G, A26C, A29C, U30C, C31A
DNA 1: CAATCTGAATTCCGGTCTCCC
DNA 2: TGGTGGCTACGACGGGATT
B19: UAGUAAA (DNA:RNA)
RNA: B1 RNA with C27G, C28U, U30A, C31A
DNA 1: CAATCTGAATTCCGGTCTCCC
DNA 2: TGGTGGCTACGACGGGATT
B20: GAUAUAC (DNA:RNA)
RNA: B1 RNA with U25G, C27U, C28A, A29U, U30A
DNA 1: CAATCTGAATTCCGGTCTCCC
DNA 2: TGGTGGCTACGACGGGATT
B21: AGUAAAU (DNA:RNA)
RNA: B3 RNA with G25A, A27U, U28A, G29A, G30A, G31U
DNA 1: CAATCTGAATTCCGGTCTCCC
DNA 2: TGGTGGCTACGACGGGATT
B22: GCCAUGG (DNA:RNA)
RNA: B3 RNA with G26C, A27C, U28A, G29U
DNA 1: CAATCTGAATTCCGGTCTCCC
DNA 2: TGGTGGCTACGACGGGATT
B23: GCAUUGG (DNA:RNA)
RNA: B3 RNA with G26C, G29U
DNA 1: CAATCTGAATTCCGGTCTCCC
DNA 2: TGGTGGCTACGACGGGATT
B24: CGCAUGG (DNA:RNA)
RNA: B3 RNA with G25C, A27C, U28A, G29U
DNA 1: CAATCTGAATTCCGGTCTCCC
DNA 2: TGGTGGCTACGACGGGATT
B25: CUUGGUG (DNA:RNA)
RNA: B3 RNA with G25C, G26U, A27U, U28G, G30U
DNA 1: CAATCTGAATTCCGGTCTCCC
DNA 2: TGGTGGCTACGACGGGATT
B26: AGGGUAG (DNA:RNA)
RNA: B3 RNA with G25A, A27G, U28G, G29U, G30A
DNA 1: CAATCTGAATTCCGGTCTCCC
DNA 2: TGGTGGCTACGACGGGATT
B27: CCCGGGC (DNA:RNA)
RNA: B3 RNA with G25C, G26C, A27C, U28G, G31C
DNA 1: CAATCTGAATTCCGGTCTCCC
DNA 2: TGGTGGCTACGACGGGATT
B28: CGGGCUC (DNA:RNA)
RNA: B1 RNA with U25C, A26G, C27G, C28G, A29C
DNA 1: CAATCTGAATTCCGGTCTCCC
DNA 2: TGGTGGCTACGACGGGATT
B29: CGGGGGC (DNA:RNA)
RNA: B3 RNA with G25C, A27G, U28G, G31C
DNA 1: CAATCTGAATTCCGGTCTCCC
DNA 2: TGGTGGCTACGACGGGATT
B30: GGGCUGU (DNA:RNA)
RNA: B3 RNA with A27G, U28C, G29U, G31U
DNA 1: CAATCTGAATTCCGGTCTCCC
DNA 2: TGGTGGCTACGACGGGATT
B31: GGGCUCU (DNA:RNA)
RNA: B3 RNA with A27G, U28C, G29U, G30C, G31U
DNA 1: CAATCTGAATTCCGGTCTCCC
DNA 2: TGGTGGCTACGACGGGATT
B32: GGGGCUG (DNA:RNA)
RNA: B3 RNA with A27G, U28G, G29C, G30U
DNA 1: CAATCTGAATTCCGGTCTCCC
DNA 2: TGGTGGCTACGACGGGATT
B33: ACCGGGC (DNA:RNA)
RNA: B3 RNA with G25A, G26C, A27C, U28G, G31C
DNA 1: CAATCTGAATTCCGGTCTCCC
DNA 2: TGGTGGCTACGACGGGATT
B34: GGGGCUC (DNA:RNA)
RNA: B3 RNA with A27G, U28G, G29C, G30U, G31C
DNA 1: CAATCTGAATTCCGGTCTCCC
DNA 2: TGGTGGCTACGACGGGATT
B35: CGGGCUG (DNA:RNA)
RNA: B3 RNA with G25C, A27G, U28G, G29C, G30U
DNA 1: CAATCTGAATTCCGGTCTCCC
DNA 2: TGGTGGCTACGACGGGATT

target: T1, RBFOX1 RRM; test: EMSA; HiTS-Eq, 1 nM pool, 10 min; buffer printed only for the single-RNA assays: 10 mM Tris pH 7.5, 150 mM NaCl, 3.4 mM EDTA, 0.001% NP-40, 30 C; settings: tags: His6 N-terminal (pET28a); label: 5' 32P
Summary of the method: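 Purified RbFox RRM (wild type or mutant) was equilibrated for 10 min in 50 µL with 1 nM of a 5′-radiolabelled pool of RNA with 7 randomized nucleotides, its flanks annealed to DNA oligonucleotides, across increasing protein concentrations. Free RNA was separated by 8% native PAGE, excised, reverse-transcribed, PCR-barcoded and sequenced on an Illumina HiSeq 2500. Relative association constants came from read-count changes of each variant against the control reaction, normalised to the cognate motif.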

| Binder | binding signal |
| --- | --- |
| B1 | 0.000341 KA relative to UGCAUGU |
| B2 | 0.00882 KA relative to UGCAUGU |
| B3 | 0.0169 KA relative to UGCAUGU |
| B4 | 0.104 KA relative to UGCAUGU |
| B5 | 0.0095 KA relative to UGCAUGU |
| B6 | 0.0293 KA relative to UGCAUGU |
| B7 | 0.0735 KA relative to UGCAUGU |
| B8 | 0.0157 KA relative to UGCAUGU |
| B9 | 0.00944 KA relative to UGCAUGU |
| B10 | 0.0116 KA relative to UGCAUGU |
| B11 | 0.43 KA relative to UGCAUGU |
| B12 | 0.0107 KA relative to UGCAUGU |
| B13 | 0.558 KA relative to UGCAUGU |
| B14 | 0.0104 KA relative to UGCAUGU |
| B15 | 0.0113 KA relative to UGCAUGU |
| B16 | 0.0135 KA relative to UGCAUGU |
| B17 | 0.0149 KA relative to UGCAUGU |
| B18 | 0.00457 KA relative to UGCAUGU |

| Binder | binding signal |
| --- | --- |
| B19 | 0.00712 KA relative to UGCAUGU |
| B20 | 0.00528 KA relative to UGCAUGU |
| B21 | 0.00281 KA relative to UGCAUGU |
| B22 | 0.0159 KA relative to UGCAUGU |
| B23 | 0.0185 KA relative to UGCAUGU |
| B24 | 0.582 KA relative to UGCAUGU |
| B25 | 0.0206 KA relative to UGCAUGU |
| B26 | 0.0176 KA relative to UGCAUGU |
| B27 | 0.00898 KA relative to UGCAUGU |
| B28 | 0.0209 KA relative to UGCAUGU |
| B29 | 0.0168 KA relative to UGCAUGU |
| B30 | 0.0234 KA relative to UGCAUGU |
| B31 | 0.0214 KA relative to UGCAUGU |
| B32 | 0.0461 KA relative to UGCAUGU |
| B33 | 0.0122 KA relative to UGCAUGU |
| B34 | 0.0466 KA relative to UGCAUGU |
| B35 | 0.0324 KA relative to UGCAUGU |

Reference: article PMC9911399, “Two distinct binding modes provide the RNA-binding protein RbFox with extraordinary sequence specificity”
